Hits are enriched below; roughly 4.5% of the tested compounds scored in any of these assays.
DAX1 inh-1: DAX1 (NR0B1) inhibitors on StAR promoter, primary screen, cell-based, luminescence, SF-1 (NR5A1), full-length DAX-1 | actives 1.1% (n = 370,000) | HEK293T StAR-luciferase reporter, SF-1/DAX-1 repression relief | inhibition, % at 6.8 µM;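 active = inhibition above the mean over all tested compounds plus 3 SD, cut at about 3.6% in these data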;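 also: 0% = DAX-1 cells with DMSO and 100% = cells lacking DAX-1 with DMSO; higher inhibition means more luminescence from relief of DAX-1 repression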
FXN GAA850 act: FXN promoter activators, primary screen, cell-based, luciferase luminescence, HEK293 lucGAA850; HEK293 lucGAA850 FXN promoter luciferase reporter, 24 h; percent of 10 µM SAHA response; activation, % at 6 µM; actives 0.56% (n = 360,000); AID 540364, 2011;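 active = activation above the average of all compounds screened plus 3 SD, cutoff fixed separately per campaign, cut at about 7.5% in these data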;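 also: 0% = DMSO wells and 100% = 10 µM SAHA wells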
hgDAF-12 ag: H. glycines DAF-12 receptor agonists, primary screen, cell-based, luminescence, HEK293, GAL4 fusion, UAS-luciferase; Nuclear hormone receptor DAF-12 (Heterodera glycines), GAL4 fusion; HEK293 GAL4-hgDAF12 UAS-luciferase reporter, agonist luminescence; normalized to butyrate control; activation, % at 6.8 µM; actives 1.8% (n = 370,000);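 active = activation above a cutoff set at the mean of all screened compounds plus 3 SD, cut at about 10% in these data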;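 also: 0% = DMSO wells and 100% = sodium butyrate wells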
DAX1 inh-2: DAX1 (NR0B1) inhibitors, primary screen, cell-based, HEK293, Gal4-DAX1, luciferase luminescence; HEK293 Gal4-DAX1 luciferase reporter; Nuclear receptor subfamily 0 group B member 1 (Homo sapiens), P51843; actives 0.99% (n = 340,000); inhibition, % at 6.75 µM;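 active = inhibition above the mean over all tested compounds plus 3 SD, cut at about 4.2% in these data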;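 also: 0% = DAX1-transfected cells with DMSO and 100% = empty-vector control cells with DMSO; inhibition shows as a rise in luminescence from relieved DAX1 repression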
hcDAF-12 act: H. contortus DAF-12 nuclear receptor activators, primary screen, cell-based, luminescence, HEK293, lit1-tk-luc reporter | HEK293 hcDAF-12 lit1-tk-luc reporter; 0% DMSO, 100% Δ7-dafachronic acid | activation, % at 6.8 µM | AID 652067, 2013 | actives 1.4% (n = 370,000);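 active = activation above the mean of all tested compounds plus 3 SD, cut at about 5.5% in these data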;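 also: 100% = response to 3 µM Δ7-dafachronic acid high control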
ssDAF12 agonist: S. stercoralis DAF-12 nuclear receptor activators, primary screen, cell-based, luminescence, HEK293, GRIP1 co-expression, lit1-tk-luc; Nuclear hormone receptor DAF-12 (Strongyloides stercoralis); HEK293 ssDAF-12/GRIP1 lit1-tk-luc reporter; % of 3 µM dafachronic acid response; activation, % at 6.8 µM; actives 1% (n = 370,000); AID 652126, 2013;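 active = activation above the mean over all tested compounds plus 3 SD, cut at about 0.9% in these data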;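 also: 0% = DMSO-only wells and 100% = 3 µM delta7-dafachronic acid wells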
LXR ag: LXR agonists, Gal4 luciferase reporter, confirmation, counter-screen for hcDAF-12 agonist project, cell-based, luminescence, HEK293, H. contortus campaign; 3,400 tested, under 10 active; activation, % at 6.8 µM; shares compounds with hcDAF-12 act; HEK293 Gal4-LXR tk-luc reporter, 24 h; normalized: DMSO 0%, positive control 100%; AID 743027, 2013;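 active = mean percent activation of the reporter above a cutoff set as the average over tested compounds plus their standard deviation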
Target sequence (P55055 whole entry, looked up, the tested form may be a part): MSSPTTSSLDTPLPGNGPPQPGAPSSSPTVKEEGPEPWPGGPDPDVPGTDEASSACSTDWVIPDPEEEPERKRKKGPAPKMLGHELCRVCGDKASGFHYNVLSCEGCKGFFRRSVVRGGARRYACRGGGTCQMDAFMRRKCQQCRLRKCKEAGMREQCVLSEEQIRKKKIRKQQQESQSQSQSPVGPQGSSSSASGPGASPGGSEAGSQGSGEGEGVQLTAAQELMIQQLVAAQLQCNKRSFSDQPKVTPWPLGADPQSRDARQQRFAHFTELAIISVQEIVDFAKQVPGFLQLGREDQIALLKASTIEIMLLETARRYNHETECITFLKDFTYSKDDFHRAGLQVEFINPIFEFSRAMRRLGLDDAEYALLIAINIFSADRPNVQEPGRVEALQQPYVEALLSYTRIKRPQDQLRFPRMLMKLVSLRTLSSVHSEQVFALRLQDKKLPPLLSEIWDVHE
hcDAF12 conf: H. contortus DAF-12 receptor agonists, confirmation, cell-based, luminescence, HEK293, lit1-tk-luc, triplicate; AID 743032, 2013; shares compounds with hcDAF-12 act; actives 61% (n = 3,400); activation, % at 6.8 µM; HEK293 hcDAF-12 lit1-tk-luc reporter; % of Δ7-dafachronic acid response;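 active = mean activation across triplicate tests above the threshold derived from the earlier primary screen, cut at about 5.5% in these data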;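 also: 0% = DMSO only wells and 100% = 3 µM Δ7-dafachronic acid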
hgDAF12 conf: H. glycines DAF-12 receptor agonists, confirmation, cell-based, luminescence, HEK293, GAL4-LBD fusion; shares compounds with hgDAF-12 ag; HEK293 GAL4-hgDAF12 luciferase reporter, agonist mode; percent of butyrate response; activation, % at 6.8 µM; actives 80% (n = 3,300);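 active = mean activation over triplicate wells above the hit cutoff derived from the earlier primary screen, cut at about 11% in these data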;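 also: 0% = DMSO low control and 100% = 2 mM sodium butyrate high control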
LXR ag 2: LXR agonists, Gal4 luciferase reporter, confirmation, counter-screen for hgDAF-12 agonist project, cell-based, luminescence, HEK293, H. glycines campaign. shares compounds with hgDAF-12 ag. 24 h. activation, % at 6.8 µM. 3,300 tested, under 10 active. AID 743051, 2013;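 active = mean activation of the triplicate above a set limit carried over from the primary screen, none filed active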
Numbers without * were called inactive; / = not tested or not shown.

SMILES	DAX1 inh-1	FXN GAA850 act	hgDAF-12 ag	DAX1 inh-2	hcDAF-12 act	ssDAF12 agonist	LXR ag	hcDAF12 conf	hgDAF12 conf	LXR ag 2
COC(=O)C1CN(Cc2cn(Cc3ccc(Cl)cc3)nn2)CCS(=O)(=O)N1Cc1ccc(Cl)cc1 (stereo not given)	-2	/	-5	/	-4	-2	/	/	/	/
O=C(CN1C(=O)CCOc2ccccc21)Nc1ccc(Cl)c(S(=O)(=O)N2CCOCC2)c1	2	0	-3	-1	-2	-1	/	/	/	/
C[C@@]12C[C@@H]3C(=O)N(Cc4ccccc4)CC(=O)N3[C@@H]1N(S(=O)(=O)c1ccccc1)c1ccccc12	0	/	-1	/	-3	-1	/	/	/	/
C#Cc1cccc(OCC(C)CN2CCC(C(O)(c3ccccc3)c3ccccc3)CC2)c1 (stereo not given)	0	/	1	/	-3	-2	/	/	/	/
O=C(NC1CCCCN(Cc2ccc(Cl)cc2)C1=O)c1cc(-c2ccccc2)no1 (stereo not given)	-2	/	-1	/	3	0	/	/	/	/
O=[N+]([O-])c1ccc(/C=C/c2ccc3ccccc3n2)cc1	3.8*	1	24*	-2	11*	1.0*	2	9.7*	13*	1
O=C(CCc1nnc(CCCc2ccccc2)o1)NC(C1CC1)C1CC1	2	8	16*	5.0*	7.3*	1	1	4	15*	1
O=C(CSc1nnc2ccccn12)NNC(=O)c1cccc(Cl)c1	1	1	0	1	1	-1	/	/	/	/
O=C(Nc1nc2ccccc2s1)c1cccc(N2C(=O)CCC2=O)c1	3	2	7	1	3	0	/	/	/	/
COc1ccccc1NS(=O)(=O)c1cc(NC(=O)CCC(=O)c2cccs2)ccc1Cl	0	2	-2	-2	-1	-1	/	/	/	/
O=[N+]([O-])c1ccc(Cl)c(S(=O)(=O)Nc2ccc(-c3ccc(N4CCOCC4)nn3)cc2)c1	0	2	2	1	-1	-1	/	/	/	/
Clc1ccc(-c2cn3cc(Cl)ccc3n2)cc1	3	0	14*	0	20*	3.2*	2	18*	22*	1
CC(=O)Nc1ccc(C)c([N+](=O)[O-])c1	0	-1	-1	-1	-3	-1	/	/	/	/
CCOC(=O)C1=C(C)OC(N)=C(C#N)C1c1ccsc1 (stereo not given)	/	-1	/	-1	/	/	/	/	/	/
O=C(N/N=C/c1cccnc1)c1[nH]ncc1Br	1	5	13*	0	6.8*	0	0	1	5	0
COc1cccc(N(C(=O)c2nc3nccc(C)n3n2)c2nc3ccccc3s2)c1	4.0*	7	20*	1	8.4*	1.1*	1	5	16*	1
O=C(CCc1ccccc1)N[C@H]1[C@@H](OC(=O)c2ccco2)CCC[C@@]12C(=O)N(Cc1ccccc1)c1ccccc12	-1	/	0	/	-4	-1	/	/	/	/
Cc1cccc(C2NC(=O)c3ccccc3N2)c1 (stereo not given)	3	1	16*	2	2	0	/	/	14*	0
COC(=O)N1Cc2ccnnc2CC1c1ccccc1-c1ccccc1 (stereo not given)	0	/	-4	/	0	-1	/	/	/	/
O=C(O)c1cccc(-c2nnn(Cc3ccccc3Cl)n2)c1	4.4*	2	13*	-4	6.7*	2.0*	1	8.5*	22*	1
Cc1cc(N2CCNC[C@H]2C)ccc1N1CCN(Cc2ccccc2)[C@@H](C)C1	-1	/	1	/	-1	0	/	/	/	/
COC(=O)c1ccc(C)cc1	0	2	4	1	0	-2	/	/	/	/
COc1ccc2cc(-c3ccccc3F)ncc2c1	3	5	16*	2	11*	1.1*	2	11*	24*	2
Cn1c(/C(C#N)=C/c2ccncc2)nc2ccccc21	0	0	-1	-2	-1	-1	/	/	/	/
Fc1ccc(-n2nnc(-c3cccnc3Cl)n2)cc1	3	1	17*	4.4*	7.2*	0	1	6	17*	1
SMILES	DAX1 inh-1	FXN GAA850 act	hgDAF-12 ag	DAX1 inh-2	hcDAF-12 act	ssDAF12 agonist	LXR ag	hcDAF12 conf	hgDAF12 conf	LXR ag 2
Cc1nn(-c2nc3ccccc3s2)c(N)c1-c1ccccc1	4.5*	5	19*	4	15*	0	1	5	18*	1
Nc1ccccc1C(=O)N/N=C1\C2CN3CCN(C2)CC1(c1ccccc1)C3	3	3	14*	5.0*	12*	0	0	0	2	0
Cc1ccccc1CN1CCCCC(NC(=O)c2cccc([N+](=O)[O-])c2)C1=O (stereo not given)	-1	/	-4	/	0	-1	/	/	/	/
Cc1ccc(S(=O)(=O)/N=C(/NC(=S)Nc2ccccc2)c2ccccc2)cc1	3	3	28*	4	14*	2.6*	1	5	20*	1
COc1cccc(C(=O)Nc2ccc3ccccc3c2)c1	2	2	17*	-2	7.5*	0	2	9.9*	24*	2
Cc1cc2sc(NC(=O)c3ccco3)nc2cc1Cl	3	1	14*	2	4	-1	/	/	20*	1
CC(C)C[C@@H](CSc1ccc(Br)cc1)N1CCN(CC(C)C)CCC1=O	0	-1	5	-2	-1	-1	/	/	/	/
Cc1cccc(C2Nc3ccccc3C(=O)N2NC(=O)c2ccc([N+](=O)[O-])cc2)n1 (stereo not given)	0	-3	-2	1	-2	-1	/	/	/	/

Assay outcomes deposited in PubChem BioAssay by The Scripps Research Institute Molecular Screening Center.
